From PubChem BioAssay (NCATS)
Records with an inconclusive call do not appear. Where a call stands in place of a potency, no number is given. Unmarked numbers belong to inactive results. Calls of active or inactive are those of the source. Calls come from the whole dose curve; as a rule, active = well fitted curve in the direction sought with a large enough effect; inconclusive = small, poorly fitted or top-dose-only effect, or another doubt; inactive = no such curve, though single readings can be large; an effect the other way counts as inactive or inconclusive.

Legend:
[1] = S16 Schwann cell viability assay (CellTiter-Glo assay) (AID 624031);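 note: cellular ATP luminescence as a viability measure; nearly all actives have a fitted effect of over 70% in size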
Summary of the method: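 Native S16 Schwann cells (rat), serum-containing medium, overnight attachment then 24 h drug exposure at 37 °C/5% CO2. CellTiter-Glo ATP signal; normalized to cell-free and vehicle wells.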

[2] = tested on: ATS189; assay: qHTS profiling for inhibitors of Plasmodium falciparum proliferation (AID 504749); note: nearly all actives have a fitted effect of over 60% in size; note: potency is the fitted concentration of half-maximal effect; conditions: P. falciparum in erythrocytes, SYBR Green DNA, 72 h; series mostly up to 12.8 µM
Summary of the method: (§1)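 SYBR Green fluorescence (ex 485 nm, em 535 nm) reports parasite DNA after 72 h compound exposure of infected red cells at 0.3% parasitemia, 2.5% hematocrit; signal normalized to 0.29 uM artemisinin and vehicle wells.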

[3] = tested on: ATS95; assay: as above; conditions: P. falciparum in erythrocytes, SYBR Green DNA, 72 h; series mostly up to 12.8 µM
Summary of the method: as §1

[4] = tested on: CP194; assay: as above; conditions: P. falciparum in erythrocytes, SYBR Green DNA, 72 h; series mostly up to 12.8 µM
Summary of the method: as §1

[5] = tested on: CP201; assay: as above; conditions: P. falciparum in erythrocytes, SYBR Green DNA, 72 h; series mostly up to 12.8 µM
Summary of the method: as §1

[6] = tested on: CP237; assay: as above; conditions: P. falciparum in erythrocytes, SYBR Green DNA, 72 h; series mostly up to 12.8 µM
Summary of the method: as §1

[7] = tested on: CP250; assay: as above; conditions: P. falciparum in erythrocytes, SYBR Green DNA, 72 h; series mostly up to 12.8 µM
Summary of the method: as §1

[8] = tested on: CP260; assay: as above; conditions: P. falciparum in erythrocytes, SYBR Green DNA, 72 h; series mostly up to 12.8 µM
Summary of the method: as §1

[9] = tested on: CP266; assay: as above; conditions: P. falciparum in erythrocytes, SYBR Green DNA, 72 h; series mostly up to 12.8 µM
Summary of the method: as §1

[10] = tested on: CP286; assay: as above; conditions: P. falciparum in erythrocytes, SYBR Green DNA, 72 h; series mostly up to 12.8 µM
Summary of the method: as §1

[11] = tested on: CP315; assay: as above; conditions: P. falciparum in erythrocytes, SYBR Green DNA, 72 h; series mostly up to 12.8 µM
Summary of the method: as §1

[12] = tested on: DIV17; assay: as above; conditions: P. falciparum in erythrocytes, SYBR Green DNA, 72 h; series mostly up to 12.8 µM
Summary of the method: as §1

[13] = tested on: GB4; assay: as above; conditions: P. falciparum in erythrocytes, SYBR Green DNA, 72 h; series mostly up to 12.8 µM
Summary of the method: as §1

[14] = tested on: HB3; assay: as above; conditions: P. falciparum in erythrocytes, SYBR Green DNA, 72 h; series mostly up to 12.8 µM
Summary of the method: as §1

[15] = tested on: P93_24; assay: as above; conditions: P. falciparum in erythrocytes, SYBR Green DNA, 72 h; series mostly up to 12.8 µM
Summary of the method: as §1

[16] = tested on: P94_40; assay: as above; conditions: P. falciparum in erythrocytes, SYBR Green DNA, 72 h; series mostly up to 12.8 µM
Summary of the method: as §1

[17] = tested on: PAD; assay: as above; conditions: P. falciparum in erythrocytes, SYBR Green DNA, 72 h; series mostly up to 12.8 µM
Summary of the method: as §1

[18] = tested on: TAB109; assay: as above; conditions: P. falciparum in erythrocytes, SYBR Green DNA, 72 h; series mostly up to 12.8 µM
Summary of the method: as §1

[19] = tested on: TAB165; assay: as above; conditions: P. falciparum in erythrocytes, SYBR Green DNA, 72 h; series mostly up to 12.8 µM
Summary of the method: as §1

Row | SMILES | outcome [1] | Potency [2] | Potency [3] | Potency [4] | Potency [5] | Potency [6] | Potency [7] | Potency [8] | Potency [9] | Potency [10] | Potency [11] | Potency [12] | Potency [13] | Potency [14] | Potency [15] | Potency [16] | Potency [17] | Potency [18] | Potency [19]
1 | COC(=O)N/N=C/C1=C[N+](=O)c2ccccc2[N+]1=O | inactive | inactive | inactive | inactive | inactive | inactive | inactive | inactive | inactive | inactive | inactive | inactive | inactive | inactive | inactive | inactive | inactive | inactive | inactive
2 | COc1cc(C2c3cc4c(cc3C(O[C@@H]3OC5COC(c6cccs6)OC5C(O)C3O)C3COC(=O)C23)OCO4)cc(OC)c1O (stereo not given in full) | inactive | 2.24 µM (active) | 2.51 µM (active) | 1.69 µM (active) | 4.78 µM (active) | 2.24 µM (active) | 2 µM (active) | 1.12 µM (active) | 4.78 µM (active) | 1.26 µM (active) | 3.79 µM (active) | 4.26 µM (active) | 2.39 µM (active) | 3.16 µM (active) | 1.58 µM (active) | 1.26 µM (active) | 2 µM (active) | 2.24 µM (active) | 1.41 µM (active)
3 | CNC1CC(N)[C@H](O)[C@@H](O[C@@H]2OC(CO)C3OC4(OC(C(N)CO)C(O)C(O)C4O)O[C@@H]3[C@H]2O)C1O (stereo not given in full) | inactive | inactive | inactive | inactive | inactive | inactive | inactive | inactive | inactive | inactive | inactive | inactive | inactive | inactive | inactive | inactive | inactive | inactive | inactive
4 | Nc1nc2ncc(CNc3ccc(C(=O)NC(CCC(=O)O)C(=O)O)cc3)nc2c(=O)[nH]1 (stereo not given) | inactive | inactive |  | inactive | inactive | inactive | inactive | inactive | inactive | inactive | inactive | inactive | inactive | inactive | inactive | inactive | inactive | inactive | inactive
5 | O=C1OC(CO)C(O)C(O)C1O (stereo not given) | inactive | inactive | inactive | inactive | inactive | inactive | inactive | inactive | inactive | inactive | inactive | inactive | inactive | inactive |  | inactive | inactive | inactive | inactive
6 | COc1ccc2cc1Oc1ccc(cc1)CC1c3c(cc4c(c3Oc3cc5c(cc3OC)CCN(C)C5C2)OCO4)CCN1C (stereo not given) |  | 4.47 µM (active) | 4.47 µM (active) | 13.5 µM (active) |  | 2.82 µM (active) |  | 4.47 µM (active) |  | 3.98 µM (active) |  | 7.57 µM (active) | 6.75 µM (active) | 7.08 µM (active) | 6.31 µM (active) | 8.91 µM (active) | 8.91 µM (active) | 7.08 µM (active) | 3.98 µM (active)
7 | CN(C)CCCOC1C(C(O)CO)OC2OC(C)(C)O[C@@H]21 (stereo not given in full) |  | inactive | inactive | inactive | inactive | inactive | inactive |  | inactive | inactive | inactive | inactive | inactive | inactive | inactive | inactive | inactive | inactive | inactive
8 | C[C@]12CCC(=O)C=C1CCC1C2C(=O)C[C@]2(C)C1CC[C@]2(O)C(=O)CO (stereo not given in full) | inactive | inactive | inactive | inactive | inactive | inactive | inactive | inactive | inactive | inactive | inactive | inactive | inactive | inactive | inactive | inactive | inactive | inactive | inactive
9 | CC1(C)SC2C(N3C(=O)C(c4ccccc4)NC3(C)C)C(=O)N2C1C(=O)O (stereo not given) | inactive | inactive | inactive | inactive | inactive | inactive | inactive | inactive | inactive | inactive | inactive | inactive | inactive | inactive | inactive | inactive | inactive | inactive | inactive
10 | CCCC(=O)O[C@]1(C(=O)CO)CCC2[C@@H]3CCC4=CC(=O)CC[C@]4(C)C3C(O)C[C@]21C (stereo not given in full) | inactive | inactive | inactive | inactive | inactive | inactive | inactive | inactive | inactive | inactive | inactive | inactive | inactive | inactive | inactive | inactive | inactive | inactive | inactive
11 | CCC(CCC(C)C1CCC2C3CC=C4CC(O)CC[C@@]4(C)C3CC[C@@]12C)C(C)C (stereo not given in full) | inactive | inactive | inactive | inactive | inactive | inactive | inactive | inactive | inactive | inactive | inactive | inactive | inactive | inactive | inactive | inactive | inactive | inactive | inactive
